Reference: PubChem BioAssay (NCI)
Compounds without any hit were thinned out: in the full panel of roughly 83,000, 20% have a hit.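 Cell lines were cultured in 96-well plates, exposed to a single compound concentration, and assessed for percent growth 48 hours later.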 The source made the active and inactive calls. How the source made its calls: active means growth percent below 10; inactive means the rest.

System: MDA-MB-468 breast
Test: NCI-60 one-dose screen, 48 h (100 = growth as untreated, 0 = no growth, -100 = all killed)
Settings: 10 µM unless noted

SMILES	growth
CC1Cc2c(N(C)C)ncnc2N(C)c2ccc(O)cc21 (stereo not drawn)	79.4% (inactive)
O=C(O)C1[S][Sb]([CH](C(=O)O)[CH](C(=O)O)[Sb]2[S]C(C(=O)O)C(C(=O)O)[S]2)[S]C1C(=O)O (stereo not drawn)	81.6% (inactive)
COc1cc(OCc2cccc(-c3ccccc3)c2C)cc(OC)c1CN1CCCCC1C(=O)NCCOCCOCCN (stereo not drawn)	30% (inactive)
O=[N+]([O-])c1ccc2nc3c4ccccc4c4ccccc4c3nc2c1	75.2% (inactive)
COc1cccc(-c2cc(-c3cc4ccccc4oc3=O)nc(N)n2)c1	92.7% (inactive)
O=C(C1=Cc2cc3ccccc3n2Cc2cnnn21)c1ccc(O)cc1	62.2% (inactive)
C=C1C(=O)O[C@H]2[C@H]1CC/C(COC(=O)c1cccnc1N)=C\CC[C@@]1(C)O[C@@H]21	14.8% (inactive)
COc1ccc(/C(C)=C(\c2ccc(Cl)cc2)c2ccc(OCCN3CCCCC3)cc2)cc1F	15.7% (inactive)
O=C(O[C@@H]1Cc2c(O)cc(O)cc2O[C@@H]1c1cc(O)c(O)c(O)c1)c1cc(O)c2c(c1)OCO2	109% (inactive)
C/C(Cc1ccccc1)=N\O	106% (inactive)
C#CCC(C)(O)/C=C/C1=C(C)CCCC1(C)C (stereo not drawn)	87.3% (inactive)
O=C(OCC1CC2(Cl)C(Cl)=C(Cl)C1(Cl)C2(Cl)Cl)C1C(C(=O)OCC2CC3(Cl)C(Cl)=C(Cl)C2(Cl)C3(Cl)Cl)C2(Cl)C(Cl)=C(Cl)C1(Cl)C2(Cl)Cl (stereo not drawn)	107% (inactive)
C=C(CNCCc1ccc(O)cc1)[C@@H]1CC[C@]2(COC3CCCCO3)CC[C@]3(C)[C@H](CC[C@@H]4[C@@]5(C)CCC(NCCO)C(C)(C)[C@@H]5CC[C@]43C)[C@@H]12 (stereo partly drawn)	-80.1% (active)
